The values that follow come from PubChem BioAssay (NCATS).

The nature of experiment [1]: AP1 Signaling Pathway (AID 357; active = well fitted curve in either direction with a large enough effect, not every such curve was filed as active; also: % is scaled to controls: 0 for no effect and ±100 for the full control effect). The settings on record: ME-180 AP-1-bla reporter, EGF-induced, beta-lactamase ratio, 5 h; at 7.69 µM (top of the series) unless noted. Summed up: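 Read-out was the 460nm/530nm emission ratio (excitation 405nm) after CCF4 loading for 2.5 hours at room temperature. Cells carried an AP-1-driven beta-lactamase reporter, were stimulated with EC50 EGF plus compound for 5 hours, and AC50 values came from titrations.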

Experiment [2] can be described thus: NFAT Signaling Pathway (AID 444; active = well fitted curve in either direction with a large enough effect, not every such curve was filed as active;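 also: carbachol stimulus at about its EC50 of 1 µM final; % is scaled to controls: 0 for no effect and ±100 for the full control effect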). The settings on record: Jurkat NFAT-bla M1, carbachol, beta-lactamase ratio, 5 h; at 7.69 µM (top of the series) unless noted. An outline of the steps: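 Read-out: CCF4 FRET ratio (460 nm/530 nm) after 1 h RT dye loading, used for %activity and AC50 from titration series. Cells: Jurkat NFAT-β-lactamase/M1 line, treated with compound plus 1 uM carbachol for 5 h, 37 °C.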

The nature of experiment [3]: Stat Signaling Pathway (AID 446; active = well fitted curve in either direction with a large enough effect, not every such curve was filed as active;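 also: ME-180 cervical cancer cells given 40 pM IL-6 alongside compound; SIE-controlled beta-lactamase reporter measured as 460/530 nm FRET emission ratio; % is scaled to controls: 0 for no effect and ±100 for the full control effect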). The conditions noted are these: ME-180 (cervical carcinoma) SIE beta-lactamase reporter, IL-6 stimulated, 5 h; at 7.69 µM (top of the series) unless noted. An outline of the steps:
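ME-180 cells carrying a SIE-driven beta-lactamase reporter are stimulated with 40 pM IL-6 for 5 h at 37C in the presence of compound. The 460/530 nm FRET substrate ratio is read after 2.5 h at RT. Data are normalised to 300 pM IL-6 and to 125 nM JAK inhibitor controls.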

In experiment [4] the target is Glucocorticoid receptor (Homo sapiens) (UniProt P04150). Put plainly: GR-EFC Redistribution (AID 451; calls by dose curve; also: potency is read from the fitted curve at half-maximal effect). The conditions noted are these: CHO-K1 GR-EFC translocation, beta-gal luminescence, 2 h. An outline of the steps:
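Translocation of GR-ED fusion to nuclear EA restores b-gal, read by luminescence after 1 h room-temperature detection. Engineered CHO-K1 biosensor cells, 1,000/well, exposed 2 h at 37 C to titrations up to 46 uM final.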

Experiment [5] has as its target Mitogen-activated protein kinase 10 (Mus musculus) (UniProt Q61831). Briefly: JNK3 AlphaScreen Assay (AID 530; active = well fitted curve in either direction with a large enough effect, not every such curve was filed as active;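 also: kinase came from lysate of stimulated human HepG2 cells; signal reports phosphorylation of biotinylated GST-cJun 1-79 at Ser73 with 10 µM ATP; % is scaled to controls: 0 for no effect and ±100 for the full control effect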). Summed up:
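Compound titrations were preincubated 15 minutes at room temperature with substrate, antibody and pre-activated JNK3-containing HepG2 lysate. Reactions were started with 10 uM ATP and stopped with EDTA-containing bead buffer for AlphaScreen detection.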
Background: Bead proximity is the source of the signal in Alpha formats.

The target of experiment [6] is 3',5'-cyclic-AMP phosphodiesterase 4B (Homo sapiens) (UniProt Q07343). Briefly: qHTS Assay for Inhibitors of PDE-IV (AID 607; active = well fitted activation curve with a large enough effect in the main read-out, with a control signal flat, not every such curve was filed as active; also: % of control where 0% means no effect). Summed up:
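HEK293 ACTOne cells with CNG channel (1000/well), endogenous PDE4; membrane potential dye, compounds up to 22.9 uM final. Fluorescence Ex 535/Em 590; RO 20-1724 (100 uM final) as reference.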
In general terms: In qHTS, concentration-response curves come from the screen itself.

Experiment [7] is described as follows: qHTS Assay for Lipid Storage Modulators (AID 1519; calls by dose curve). The conditions noted are these: Drosophila S3 cells, BODIPY lipid droplet/cell ratio, laser cytometry, cells loaded with oleic acid; for activity change, negative = inhibition: at 57.5 µM (top of the series). Summed up:
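Cells seeded at 5,000 per well were treated with compounds over a concentration series and loaded with oleic acid (400 uM, as added). Lipid droplet fluorescence (488 nm excitation, 500-530 nm channel) was read by laser-scanning cytometry and normalized to 20 uM Triacsin C.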

Experiment [8] in a line: Primary qHTS for small molecule stabilizers of the endoplasmic reticulum resident proteome: Secreted ER Calcium Modulated Protein (SERCaMP) assay (AID 1508630). Also: % is scaled to controls: 0 for no effect and ±100 for the full control effect. An outline of the steps:
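GLuc-SERCaMP-expressing SH-SY5Y cells, pretreated 16 h with compound, are challenged with thapsigargin to empty ER calcium stores; after 4 h, coelenterazine is added directly to the medium and luminescence is imaged.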

Experiment [9] has as its target Glucocorticoid receptor (Homo sapiens) (UniProt P04150). Briefly: GR-GFP Redistribution (AID 450;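 active = compounds whose dose series gives a full or clear partial fitted curve of increased nuclear translocation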; also: potency is read from the fitted curve at half-maximal effect). The conditions noted are these: U2OS GR-GFP nuclear translocation, laser cytometry, 2 h.
Experiment [10] in a line: Confirmation and Secondary Assay for Modulators of Hemoglobin Beta Chain Splicing at IVS2 654 locus (AID 910).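 Also: HeLa cells stably carrying EGFP split by mutant beta-globin IVS2-654 intron; per-well total GFP intensity by laser scanning cytometry after 2-day treatment; % of control where 0% means no effect.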 Summed up: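 Readout: per-well total peak green fluorescence (488 nm ex, 500–520 nm em) from objects 5–250 µm, reflecting correct splicing of an EGFP-654 reporter. Compounds were applied for 2 days at 37 °C to overnight-plated HeLa EGFP-654 cells; controls were DMSO and 500 nM IVS2-654 PNA.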

Experiment [11] addresses Lysosomal acid glucosylceramidase (Homo sapiens) (UniProt P04062). Briefly: Glucocerebrosidase-p2 (AID 348; in the data active = potency below about 10 µM; also: potency is read from the fitted curve at half-maximal effect). The conditions noted are these: purified GBA, blue fluorogenic substrate, 40 min. An outline of the steps:
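Compounds titrated from 0.6 nM upwards against 0.2 nM enzyme in pH 5.9 citric acid/KH2PO4, taurocholate, tween-20; blue fluorogenic substrate 80 uM, 40 min room temperature, stopped and read Ex 365/Em 440 for AC50.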

For experiment [12], the target named is Dual specificity protein kinase CLK4 (Homo sapiens) (UniProt Q9HAZ1). Briefly: qHTS Assay for Inhibitors of CDC-like Kinase 4 (ADP-FP Assay) (AID 1795). Also: % is scaled to controls: 0 for no effect and ±100 for the full control effect; nearly all actives have a fitted effect of over 60% in size. An outline of the steps: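 Recombinant human Clk4 (6.25 nM) phosphorylated RS repeat peptide (100 uM) with 1 uM ATP in Tris pH 7.5/MgCl2/EGTA/DTT/Triton buffer for one hour. ADP was quantified by Transcreener competitive fluorescence polarization against an ADP calibration curve.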

Experiment [13] addresses Rap guanine nucleotide exchange factor 3 (Homo sapiens) (UniProt O95398). Briefly: Confirmatory qHTS for antagonist of cAMP-regulated guanine nucleotide exchange factor 3 (EPAC1) (AID 1645880).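 Also: plate controls were DMSO only for no effect and full effect of the ATA control for full effect; nearly all actives have a fitted effect of over 55% in size.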 Summed up: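 Nucleotide exchange uses 100 nM EPAC1, 250 nM RAP1B-BODIPY-GDP and 50 uM GDP, with compounds in a concentration-titration series. After 5 min at room temperature, fluorescence (480 nm ex/540 nm em) is read every 5 min for 30 min. Data are normalized to control ATA and DMSO.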

Experiment [14] shares this target. Put plainly: Confirmatory qHTS for agonist of cAMP-regulated guanine nucleotide exchange factor 3 (EPAC1) (AID 1645881).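 Also: EPAC1 catalysed release of BODIPY-GDP from Rap1B seen as fluorescence loss; 100% = effect of cAMP agonist control; nearly all actives have a fitted effect of over 75% in size.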
Experiment [15] concerns the target Rap guanine nucleotide exchange factor 4 (Homo sapiens) (UniProt Q8WZA2). Briefly: Confirmatory qHTS for agonist of cAMP-regulated guanine nucleotide exchange factor 4 (EPAC2) (AID 1645884).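 Also: nucleotide exchange releases bodipy-GDP from Rap1 and this lowers its fluorescence; % is scaled to controls: 0 for no effect and ±100 for the full control effect; nearly all actives have a fitted effect of over 65% in size.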
The target is the same in experiment [16]. Briefly: Confirmatory qHTS for antagonist of cAMP-regulated guanine nucleotide exchange factor 4 (EPAC2) (AID 1645885). Also: % is scaled to controls: 0 for no effect and ±100 for the full control effect; nearly all actives have a fitted effect of over 25% in size.
Experiment [17] addresses Cytochrome P450 3A4 (Homo sapiens) (UniProt P08684). Put plainly: qHTS Assay for Inhibitors and Substrates of Cytochrome P450 3A4 (AID 884). Also: nearly all actives have a fitted effect of over 50% in size. Also: potency is read from the fitted curve at half-maximal effect. Summed up:
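20 nM human CYP3A4 with 25 uM Luciferin-PPXE (at KM) in 200 mM KPO4, preincubated 10 min with compound; NADPH regeneration started a 60 min RT reaction. Luciferin detected by luminescence, normalized to 57 uM ketoconazole as full inhibition.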

Experiment [18] shares this target. Put plainly: qHTS Assay for Activators of Cytochrome P450 3A4 (AID 885). Also: nearly all actives have a fitted effect of over 65% in size. Also: potency is read from the fitted curve at half-maximal effect. An outline of the steps: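 Human CYP3A4 (20 nM) with Luciferin-PPXE at 25 uM (its KM) in 200 mM KPO4; 10 min compound preincubation, then NADPH regeneration and 60 min reaction at RT. Luciferin read by luminescence; normalized to 57 uM ketoconazole full inhibition.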
The target of experiment [19] is Ubiquitin carboxyl-terminal hydrolase 1 (Homo sapiens) (UniProt O94782). Put plainly: Inhibitors of USP1/UAF1: Pilot qHTS (AID 504865). Also: nearly all actives have a fitted effect of over 35% in size. Also: potency is read from the fitted curve at half-maximal effect. Summed up:
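USP1/UAF1 complex (1nM) preincubated with compound 15 min at room temperature, then Ub-Rho substrate (150nM final) added. Fluorescence read kinetically at 480/540 nm, 6 reads every 60 seconds. Buffer: 50mM HEPES pH 7.8, 0.5mM EDTA, 0.1 mg/ml BSA, 1mM TCEP, 0.01% Tween-20.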

The target of experiment [20] is Cytochrome P450 1A2 (Homo sapiens) (UniProt P05177). Briefly: p450-cyp1a2 (AID 410; calls by dose curve; also: potency is read from the fitted curve at half-maximal effect;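 as to activity change, negative = inhibition: -100% = full effect of reference inhibitor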). Summed up: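 Luminescent readout of luciferin formed from Luciferin-ME by human CYP1A2; data normalized against complete inhibition by 57 uM furafylline. Enzyme 20nM, substrate 100uM at Km, 100mM KPO4 buffer, 60 min reaction at room temperature.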
Chain of Cytochrome P450 1A2 (Homo sapiens) (P05177 whole entry, looked up): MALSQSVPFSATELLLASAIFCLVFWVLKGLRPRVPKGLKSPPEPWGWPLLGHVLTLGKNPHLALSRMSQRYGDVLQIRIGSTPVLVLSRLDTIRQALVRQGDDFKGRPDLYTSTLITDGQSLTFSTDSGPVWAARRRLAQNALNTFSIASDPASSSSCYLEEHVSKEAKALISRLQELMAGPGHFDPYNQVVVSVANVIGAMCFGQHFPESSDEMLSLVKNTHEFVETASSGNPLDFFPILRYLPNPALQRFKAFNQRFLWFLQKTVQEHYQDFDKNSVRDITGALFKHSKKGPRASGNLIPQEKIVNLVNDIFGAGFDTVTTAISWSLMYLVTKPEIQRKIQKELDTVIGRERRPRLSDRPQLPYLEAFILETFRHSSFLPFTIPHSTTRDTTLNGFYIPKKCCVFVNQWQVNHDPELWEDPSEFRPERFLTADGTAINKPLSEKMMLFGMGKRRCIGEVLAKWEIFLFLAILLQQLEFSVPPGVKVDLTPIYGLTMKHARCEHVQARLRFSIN
The mark [21] stands for this setting: measured here: cell count channel max response.
Setting [22] is: measured here: lipid channel max response.

Inconclusive results are not listed. Active and inactive are the calls of the source. Unless noted, calls follow the shape of the dose curve; as a rule, active = well fitted curve in the direction sought with a large enough effect; inconclusive = small, poorly fitted or top-dose-only effect, or another doubt; inactive = no such curve, though single readings can be large; an effect the other way counts as inactive or inconclusive.

Chain of Rap guanine nucleotide exchange factor 3 (Homo sapiens) (O95398 whole entry, looked up): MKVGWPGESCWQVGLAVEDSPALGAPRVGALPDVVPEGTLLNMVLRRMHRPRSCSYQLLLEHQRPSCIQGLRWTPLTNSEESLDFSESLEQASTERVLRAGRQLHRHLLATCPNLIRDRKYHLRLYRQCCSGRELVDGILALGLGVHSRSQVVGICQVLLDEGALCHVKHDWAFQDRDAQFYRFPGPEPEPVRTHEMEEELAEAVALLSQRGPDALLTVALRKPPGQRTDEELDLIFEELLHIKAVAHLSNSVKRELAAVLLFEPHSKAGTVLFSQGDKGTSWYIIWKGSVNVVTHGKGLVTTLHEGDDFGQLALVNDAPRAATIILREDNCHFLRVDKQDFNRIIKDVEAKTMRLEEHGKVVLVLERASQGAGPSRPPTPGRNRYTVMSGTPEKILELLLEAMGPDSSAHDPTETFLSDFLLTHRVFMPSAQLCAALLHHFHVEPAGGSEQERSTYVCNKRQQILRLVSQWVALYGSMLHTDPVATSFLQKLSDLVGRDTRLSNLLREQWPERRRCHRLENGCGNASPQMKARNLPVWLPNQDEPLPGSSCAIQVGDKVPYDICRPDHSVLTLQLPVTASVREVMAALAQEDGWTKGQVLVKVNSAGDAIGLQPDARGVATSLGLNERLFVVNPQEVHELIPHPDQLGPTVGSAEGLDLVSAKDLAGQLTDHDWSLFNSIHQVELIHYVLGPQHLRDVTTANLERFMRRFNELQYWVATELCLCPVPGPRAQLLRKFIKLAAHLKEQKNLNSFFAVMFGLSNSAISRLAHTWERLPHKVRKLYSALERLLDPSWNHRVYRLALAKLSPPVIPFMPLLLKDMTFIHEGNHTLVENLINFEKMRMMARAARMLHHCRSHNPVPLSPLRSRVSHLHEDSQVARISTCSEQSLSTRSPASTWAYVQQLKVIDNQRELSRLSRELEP
Chain of Rap guanine nucleotide exchange factor 4 (Homo sapiens) (Q8WZA2 whole entry, looked up): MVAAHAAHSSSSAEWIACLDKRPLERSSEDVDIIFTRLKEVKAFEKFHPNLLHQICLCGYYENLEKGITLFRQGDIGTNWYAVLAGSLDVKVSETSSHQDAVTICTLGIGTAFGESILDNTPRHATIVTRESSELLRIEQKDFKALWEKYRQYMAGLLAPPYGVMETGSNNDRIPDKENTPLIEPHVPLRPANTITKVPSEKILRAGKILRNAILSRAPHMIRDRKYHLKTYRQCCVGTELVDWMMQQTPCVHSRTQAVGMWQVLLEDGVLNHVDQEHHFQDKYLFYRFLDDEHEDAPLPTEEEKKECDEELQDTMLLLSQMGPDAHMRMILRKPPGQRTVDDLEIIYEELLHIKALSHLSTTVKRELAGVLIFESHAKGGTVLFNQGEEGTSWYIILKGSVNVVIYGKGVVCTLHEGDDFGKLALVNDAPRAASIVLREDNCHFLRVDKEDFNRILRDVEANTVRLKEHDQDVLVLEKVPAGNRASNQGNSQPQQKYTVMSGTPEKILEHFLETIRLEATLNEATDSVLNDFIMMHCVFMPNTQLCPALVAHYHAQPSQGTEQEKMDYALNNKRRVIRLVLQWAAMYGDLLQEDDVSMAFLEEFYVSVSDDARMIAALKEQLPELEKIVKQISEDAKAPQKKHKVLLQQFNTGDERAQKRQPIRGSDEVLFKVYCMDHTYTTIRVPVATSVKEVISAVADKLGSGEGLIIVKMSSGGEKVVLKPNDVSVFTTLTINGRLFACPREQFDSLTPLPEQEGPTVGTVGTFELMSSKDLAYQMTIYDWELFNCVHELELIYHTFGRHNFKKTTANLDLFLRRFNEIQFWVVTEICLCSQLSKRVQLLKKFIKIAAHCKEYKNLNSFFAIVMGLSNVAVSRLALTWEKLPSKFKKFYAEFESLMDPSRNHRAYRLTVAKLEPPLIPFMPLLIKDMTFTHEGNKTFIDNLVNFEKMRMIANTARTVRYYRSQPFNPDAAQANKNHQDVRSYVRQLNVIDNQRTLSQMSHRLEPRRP
Chain of Cytochrome P450 3A4 (Homo sapiens) (P08684 whole entry, looked up): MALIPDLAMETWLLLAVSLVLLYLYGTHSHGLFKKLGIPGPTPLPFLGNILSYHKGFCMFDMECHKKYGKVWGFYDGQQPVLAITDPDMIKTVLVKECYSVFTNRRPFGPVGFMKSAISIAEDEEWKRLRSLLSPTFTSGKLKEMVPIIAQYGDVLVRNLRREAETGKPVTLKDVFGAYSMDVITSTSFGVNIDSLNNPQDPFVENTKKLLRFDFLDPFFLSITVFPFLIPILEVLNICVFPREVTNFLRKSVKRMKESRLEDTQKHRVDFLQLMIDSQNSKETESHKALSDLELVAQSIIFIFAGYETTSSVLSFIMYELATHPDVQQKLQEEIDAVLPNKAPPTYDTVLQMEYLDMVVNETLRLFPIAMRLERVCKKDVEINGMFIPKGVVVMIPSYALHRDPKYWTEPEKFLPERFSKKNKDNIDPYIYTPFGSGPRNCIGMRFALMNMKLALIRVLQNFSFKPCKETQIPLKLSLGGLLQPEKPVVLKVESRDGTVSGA
Chain of Ubiquitin carboxyl-terminal hydrolase 1 (Homo sapiens) (O94782 whole entry, looked up): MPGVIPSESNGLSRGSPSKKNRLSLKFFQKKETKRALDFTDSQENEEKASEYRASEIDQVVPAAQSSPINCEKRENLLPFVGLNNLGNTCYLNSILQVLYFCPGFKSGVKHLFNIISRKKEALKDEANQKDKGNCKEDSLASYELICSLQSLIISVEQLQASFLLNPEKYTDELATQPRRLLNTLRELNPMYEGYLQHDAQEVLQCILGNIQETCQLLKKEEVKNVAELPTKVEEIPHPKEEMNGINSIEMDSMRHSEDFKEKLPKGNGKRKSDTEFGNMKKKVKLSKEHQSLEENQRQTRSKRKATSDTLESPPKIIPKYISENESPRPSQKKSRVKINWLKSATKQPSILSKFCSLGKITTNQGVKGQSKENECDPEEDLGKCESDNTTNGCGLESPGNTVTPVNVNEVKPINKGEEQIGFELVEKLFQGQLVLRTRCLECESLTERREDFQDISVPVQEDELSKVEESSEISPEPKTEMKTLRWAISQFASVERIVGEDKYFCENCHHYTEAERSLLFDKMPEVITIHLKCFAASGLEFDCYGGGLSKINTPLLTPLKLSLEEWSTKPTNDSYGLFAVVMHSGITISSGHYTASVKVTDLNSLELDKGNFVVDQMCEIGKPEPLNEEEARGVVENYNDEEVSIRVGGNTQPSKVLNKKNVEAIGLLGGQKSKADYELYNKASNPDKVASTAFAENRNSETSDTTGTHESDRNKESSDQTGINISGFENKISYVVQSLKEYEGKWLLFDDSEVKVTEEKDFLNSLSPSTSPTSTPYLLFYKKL
Chain of 3',5'-cyclic-AMP phosphodiesterase 4B (Homo sapiens) (Q07343 whole entry, looked up): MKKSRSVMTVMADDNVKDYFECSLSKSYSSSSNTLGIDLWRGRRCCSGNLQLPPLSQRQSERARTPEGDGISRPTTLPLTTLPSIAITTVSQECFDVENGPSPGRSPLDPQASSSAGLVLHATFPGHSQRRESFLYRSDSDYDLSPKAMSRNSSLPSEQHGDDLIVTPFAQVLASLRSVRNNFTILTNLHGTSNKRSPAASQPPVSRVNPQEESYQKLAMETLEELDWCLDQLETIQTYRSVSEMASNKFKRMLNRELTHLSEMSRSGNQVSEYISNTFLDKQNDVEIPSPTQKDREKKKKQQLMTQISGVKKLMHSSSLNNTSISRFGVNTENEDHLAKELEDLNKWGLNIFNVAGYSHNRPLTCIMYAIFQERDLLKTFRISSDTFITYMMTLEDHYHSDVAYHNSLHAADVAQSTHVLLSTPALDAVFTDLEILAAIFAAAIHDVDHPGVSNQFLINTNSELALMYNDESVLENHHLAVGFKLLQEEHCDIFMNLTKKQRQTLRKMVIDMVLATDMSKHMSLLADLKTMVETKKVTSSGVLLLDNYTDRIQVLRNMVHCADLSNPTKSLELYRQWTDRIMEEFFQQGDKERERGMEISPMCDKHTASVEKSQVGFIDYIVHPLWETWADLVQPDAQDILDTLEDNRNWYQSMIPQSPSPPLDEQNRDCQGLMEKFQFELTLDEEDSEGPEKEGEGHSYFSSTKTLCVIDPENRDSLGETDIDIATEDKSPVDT
Chain of Lysosomal acid glucosylceramidase (Homo sapiens) (P04062 whole entry, looked up): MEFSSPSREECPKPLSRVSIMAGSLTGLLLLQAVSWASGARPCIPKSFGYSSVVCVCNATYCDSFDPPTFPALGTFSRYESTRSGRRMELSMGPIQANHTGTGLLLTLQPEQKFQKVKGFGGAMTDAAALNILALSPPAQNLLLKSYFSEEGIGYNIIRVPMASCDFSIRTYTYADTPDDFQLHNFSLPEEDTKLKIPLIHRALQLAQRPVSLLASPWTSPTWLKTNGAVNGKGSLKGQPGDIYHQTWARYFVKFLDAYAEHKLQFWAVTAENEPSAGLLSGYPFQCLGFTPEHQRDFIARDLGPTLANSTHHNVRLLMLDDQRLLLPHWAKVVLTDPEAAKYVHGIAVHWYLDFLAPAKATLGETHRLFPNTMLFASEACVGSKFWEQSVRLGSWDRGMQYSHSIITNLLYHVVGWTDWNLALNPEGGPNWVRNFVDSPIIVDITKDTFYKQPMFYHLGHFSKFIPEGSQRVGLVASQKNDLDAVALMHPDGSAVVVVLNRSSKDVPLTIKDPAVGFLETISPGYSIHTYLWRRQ

As to `O=C(c1ccncc1)N1CCC[C@@]2(CCN(Cc3ccncc3)C2)C1`, the activity change, negative = inhibition in [1] was 14.5% (inactive); in experiment [2] it was 3.82% (inactive); in [7] it was 4.83% (inactive). The activity, negative = inhibition in [3] is -6.44% (inactive). Further, the Potency in experiment [4] is > 46 µM (inactive). Also, the Potency result in experiment [5] and in [6] was “inactive” in each case. Besides, the max response amounted to 4.05% in [7] (setting [21]) and 12.8% in experiment [7] (setting [22]). Besides, the result in experiment [8] was inactive.

Take `COc1ccc(CNc2nc(-c3ccoc3)nc3ccccc23)c(OC)c1`: the activity change, negative = inhibition was -10.8% (inactive) in experiment [1], -8.73% (inactive) in experiment [2] and 11% (inactive) in experiment [7]. Also, the activity, negative = inhibition in [3] was 6.96% (inactive). Moreover, the Potency in [9] and in [4] was > 46 µM (inactive) each time. The Potency entry in [5], in experiment [6] and in experiment [10] was “inactive” each time. The max response was -6.93% in [7] (setting [21]) and 2.43% in experiment [7] (setting [22]). In addition, the result in experiment [8] was inactive.

For `N#CCCn1c(=O)c(-c2cccs2)nc2cnc(N3CCOCC3)nc21`, the values for the Potency in [11], in experiment [9] and in experiment [4] were > 11.4 µM (inactive), > 9.22 µM (inactive) and > 46 µM (inactive), respectively. For the same molecule, the figures for the activity change, negative = inhibition in experiment [1] and in experiment [2] were 3.31% (inactive) and -28.6% (inactive), respectively. Also, the activity, negative = inhibition in experiment [3] was 17.9% (inactive). The Potency result in experiment [5], in experiment [6], in experiment [12], in experiment [13], in experiment [14] and in experiment [15] was “inactive” in each case. The Potency result in experiment [16] was “inactive”. Moreover, the outcome in [8] was inactive.

Consider `COc1cc(C)c2c(c1C=O)Oc1c(c(C)c(O)c3c1C(O)OC3=O)OC2=O` (centres undefined), for which the Potency in [17] is 12.6 µM (active); in experiment [19] it was 56.2 µM (active). Moreover, the Potency entry in experiment [18] and in experiment [10] was “inactive” each time. Moreover, in experiment [7], the activity change, negative = inhibition is 4.32% (inactive). Further, the figures for the max response in [7] (setting [21]) and in experiment [7] (setting [22]) were 5.41% and 11.3%, respectively. In addition, the result in experiment [8] was inactive.

Turning to `COc1ccc(CNc2ncnc3ccc(-c4c(C)noc4C)cc23)c(OC)c1`, the Potency was > 11.4 µM (inactive) in experiment [11]; 15.8 µM (active) in experiment [20]; > 46 µM (inactive) in experiment [9]; > 46 µM (inactive) in experiment [4]; 3.16 µM (active) in experiment [17]. Besides, the Potency entry in [5], in experiment [18], in experiment [12], in experiment [19], in [13] and in experiment [14] was “inactive” in each case. Also, the Potency entry in experiment [15] and in [16] was “inactive” in each case. For the same molecule, the outcome in experiment [8] was inactive.

With `COc1cccc(-c2ccc3ncnc(NCc4ccccc4OC)c3c2)c1`, the Potency in experiment [9] and in experiment [4] was > 46 µM (inactive) each time. The Potency entry in experiment [5], in experiment [6], in experiment [10] and in [19] was “inactive” in each case. The activity change, negative = inhibition in experiment [7] was 5.94% (inactive). The max response in experiment [7] (setting [21]) is -19.3%; in experiment [7] (setting [22]) it was -13.1%. Also, in experiment [8], the result was inactive.

For `CS(=O)(=O)c1ccc(Cn2c3c(c4cc(F)cc(F)c42)CCC[C@H]3CC(=O)O)cc1`, the Potency result in experiment [20], in experiment [5] and in experiment [18] was “inactive” each time. The Potency in [9] and in experiment [4] was > 46 µM (inactive) each time. Moreover, the activity change, negative = inhibition in experiment [7] is -2.09% (inactive). Further, the max response in [7] (setting [21]) turned out to be 15%; in experiment [7] (setting [22]) it was 14.3%. The outcome in [8] was inactive.

On to `O=C(c1cnccn1)N1CCC2(CC1)CN(c1ccccn1)C2`, for which the Potency result in experiment [20], in experiment [5], in experiment [6] and in experiment [17] was “inactive” each time. Besides, the activity change, negative = inhibition in [2] is -1.72% (inactive); in experiment [7], 2.3% (inactive). Further, in experiment [3], the activity, negative = inhibition was 22.6% (inactive). The Potency in [4] is > 46 µM (inactive); in experiment [18], 3.98 µM (active). The values for the max response in experiment [7] (setting [21]) and in experiment [7] (setting [22]) were -1.81% and -0.0464%, respectively. Besides, the outcome in [8] was inactive.
